IC50 data for three molecules are collected here from PubChem BioAssay AID686959 (The Scripps Research Institute Molecular Screening Center, 2013).

Calls of active or inactive are those of the source. The limit is not given here; nearly all actives have IC50 up to about 8.1 µM.

The nature of this experiment: small molecules binding CAG repeat RNA – biochemical, fluorescence, dose response (AID 686959). Conditions: r(CAG) RNA repeat binding.
On to `O=C(N/N=C/c1c(O)n(CCC2=CCCCC2)c(=S)[nH]c1=O)c1ccccc1`, for which the IC50 is 2040 nM (active). For `CC/C(=N\NC(=O)c1ccccc1O)c1c(O)n(C2CCCCC2)c(=O)[nH]c1=O` the value was 452 nM (active).

Take `C/C(=N\NC(=O)c1ccccc1O)c1c(O)n(C2CCCCC2)c(=O)[nH]c1=O`: the IC50 is 450 nM (active).

The term IC50 denotes the concentration that gives 50% inhibition.
